The whole screen tested about 48,000 compounds, of which about 13,000 (27%) showed an effect of 50% or more. The list shows a part of the results.

The assay relates to Wolbachia pipientis. The assay is described as follows: Anti-Wolbachia Cell-Based Screen. Particulars: 5 µM. Also noted: scale not given: in the data most compounds retested in dose-response had high values. The class given is functional.
Consider `N#Cc1c(N2CCCN(C3CCOCC3)CC2)nc2ccccn12`, for which the “Percent Effect” value was -1.844%.

`Cc1nc([C@@H]2C[C@@H]3CCN(Cc4cnn(C)c4)C[C@H]3O2)sc1C`: the “Percent Effect” value was -0.8686%. For `CCC(OC)C(=O)NCc1cc2n(n1)CCCN(C1CCCCC1)C2` (stereo not given), the “Percent Effect” value was found to be 113.3%. The same measure for `CC(NCc1ccc(-c2ccc(F)cc2)o1)c1nnc2n1CCC2` (stereo not given): 11.28%; for `CCOc1ncccc1Cn1cc(-c2cncnc2)nn1`: -4.97%. The same measure for `c1cncc(-c2nc(C3CC3)ncc2-c2ccnc(N3CCCC3)n2)c1`: 90.28%. Regarding `Cc1nnc(CSc2ccc(C(F)(F)F)cn2)o1`, the “Percent Effect” value is on record as -11.49%. For `Cc1cc(C)n(-c2cncc(N3CCN(C(=O)C(C)C)CC3)n2)n1` the value was -1.845%. For `CCn1cc(NC(=O)Nc2ccc3c(c2)OCCO3)cn1` the value was 131.1%. Consider `CC(C)c1nnc2n1CCN(CC(=O)Nc1sccc1C#N)C2`, for which the “Percent Effect” value is given as -2.717%. As for `CC(C)c1nnc(CN2CCN(C(C)c3nc(C4CC4)no3)CC2)o1` (stereo not given), the “Percent Effect” value was 138.5%. `Cc1cc(C)n(CC(=O)N2CCCCC2CCc2cccs2)c(=O)n1` (stereo not given): the “Percent Effect” value amounted to 103.5%. As for `CN1[C@H](CN2CCCC2)C[C@@H]2CN(C(=O)c3cnccn3)CC[C@@H]21`, the “Percent Effect” value is given as 120.7%.

In the case of `Cc1nn(C)c(C)c1CCC(=O)NCC1(C(N)=O)CCOCC1`, the “Percent Effect” value came to 112%.

Turning to `CS(=O)(=O)N1CCc2ncc(CNC(=O)C3CCC3)n2CC1`, the “Percent Effect” value is given as 95.01%. In the case of `CC(C)CN1C(=O)C2(CCN(CC3CCOCC3)C2)c2ccccc21.O=C(O)C(F)(F)F` (stereo not given), the “Percent Effect” value is 3.565%. The same measure for `COc1ccc(OC)c(C(O)CNC(=O)Nc2ccc(F)cc2F)c1` (stereo not given): 81.01%. The same measure for `CC(=O)c1cc(Br)cc(F)c1OCC(=O)NC(C)C`: 60.24%; for `CN(C)Cc1cc(CC2(NCc3ccccc3Cl)COC2)no1`: -4.538%; for `CC(C)OCCS(=O)(=O)c1nccn1-c1cccc(F)c1`: -15.74%. For the molecule `CCC1=N[C@@]2(CC[C@@H]3CN(C(=O)NCC(C)C)C[C@@H]32)C(=O)N1CCOC`, the “Percent Effect” value is given as 5.071%.

Consider `CN(C)Cc1nc(C(C)(C)NC(=O)c2cccc3ccccc23)no1`, for which the “Percent Effect” value is on record as -8.122%.

With `CCS(=O)(=O)N1CCN(C(=O)c2ccc(Cn3cc(Br)cn3)cc2)CC1`, the “Percent Effect” value is listed as -241.9%. For `O=C(CN1CCC(c2cccc(F)c2)C1)NCC(F)(F)F` (stereo not given) the value was -23.91%. As for `CN(C)S(=O)(=O)N1CCC2(CC1)CC(OCC1CC1)CO2` (stereo not given), the “Percent Effect” value is -4.528%. The same measure for `NC(=O)c1c[nH]nc1NC(=O)c1ccc(Cl)cc1`: 91.07%; for `Cc1cnc(CN(C)C2CCN(CCc3ccccn3)CC2)cn1`: 10.61%. The same measure for `Cc1nc(CN2C(=O)CC[C@@H]3[C@H]2CCN3C(=O)C2CCOCC2)cs1`: -12.01%; for `Cc1nc(CCNC(=O)NC2CCN(c3ncccn3)CC2)cs1`: 9.255%; for `CN1CCN(Cc2cnc3n2CCN(C(=O)c2ccncc2)C3)CC1`: 9.234%. For `CC1CN(S(=O)(=O)c2cc(S(C)(=O)=O)ccc2Br)c2cccnc2O1` (stereo not given) the value was -14.61%. Take `O=C(CNC(=O)C1CC1)NCc1ccc(Cl)s1`: the “Percent Effect” value was determined as 12.79%. For `COc1cc(OC)cc(N2CCC(NCc3ccsc3)C2=O)c1` (stereo not given) the value was -5.145%.

Turning to `CCC(=O)N1CCC2(COCc3cnc(NCc4ccco4)nc32)C1` (stereo not given), the “Percent Effect” value is reported as 102.3%. For `COCc1cc(CC2(NC3CCCCC3)COC2)no1` the value was 18.94%; for `O=C(C1CC1)N1CCc2[nH]cnc2C12CCN(C1CCOCC1)CC2`, -3.543%. For the molecule `CC(C)NC(=O)[C@@H](NC(=O)N1CCN(c2ccc(Cl)cc2)CC1)C(C)C`, the “Percent Effect” value was found to be -4.425%. For `Cc1nc(C)n(CC2CCCN2Cc2nc(N)c3ccccc3n2)n1` (stereo not given) the value was 4.973%.

In the case of `CN(Cc1nc(-c2cccnc2)no1)C(=O)c1cnc2n1CCCC2`, the “Percent Effect” value is listed as -9.583%. Take `CC(C)c1nc2n(n1)CC(NCc1nc(-c3cccnc3)no1)CC2` (stereo not given): the “Percent Effect” value is given as -4.778%. The same measure for `O=C1CN(CCCNC(=O)Nc2cccc(Cl)c2F)CCN1`: 1.597%; for `COC[C@@H]1CCCN1C(=O)c1cc(-c2cccc(OC)c2)n[nH]1`: -18.68%; for `CN(C(=O)CSc1ncc[nH]1)c1ccccc1`: 93.6%. Take `COCc1nn(C(C)C)c2c1CCN(Cc1cccs1)C2.O=C(O)C(F)(F)F`: the “Percent Effect” value is recorded as 0.7419%. For `Cc1cccc(C(=O)N2CCCCC2c2nc(C)cs2)n1` (stereo not given) the value was 80.1%.

`O=C(c1c[nH]c(=O)c(Cl)c1)N1CCc2ccccc2C1`: the “Percent Effect” value is given as 10.27%. The same measure for `Cc1c(Cl)cccc1NC(=O)CCNc1ccc(C#N)cn1`: 0.2076%; for `COC(=O)CCCn1ccnc1-c1ccc(OC)c(F)c1F`: -8.612%. For `NC(=O)CN1CC2(CCC1=O)CCN(Cc1cc(F)cc(F)c1)CC2` the value was 6.606%; for `Cc1cc(C(=O)N2CCCC(C)C2)ccc1NCc1nc(C(C)C)no1` (stereo not given), 111.7%; for `Cc1cccn2c(=O)cc(CN3CCCCC3Cn3cncn3)nc12` (stereo not given), -0.6189%. The same measure for `O=C(c1ncccc1O)N1CCc2c(nc(-c3ccncc3)[nH]c2=O)C1`: -0.3257%; for `CS(=O)(=O)N1CC2(CCN(C3COC3)C2)Cc2ccccc21` (stereo not given): 109.7%.

In the case of `CCCOc1ccc2c(c1)OCC(C(=O)NC(C)Cn1ccnc1)=C2` (stereo not given), the “Percent Effect” value worked out at 6.426%. For `CCOc1ccc(CC(=O)N2CCN(c3nccn3C)CC2)cc1.Cl` the value was -3.351%. The same measure for `Cn1c(-c2ccccc2Cl)nc2cc(C(=O)NCC3(CO)CC3)cnc21`: 10.87%; for `CCCn1cc(C(=O)NC(C)c2c(C)nn(CC)c2C)c(C)n1` (stereo not given): 107.4%; for `CCCc1nc(CN(CC)C(=O)c2ccc3ncsc3c2)no1`: -3.567%. For `CCOc1ccccc1-c1noc(CN2CCOC(CN(C)C)C2)n1` (stereo not given) the value was 7.76%; for `O=S1(=O)NC(c2ccnc(N3CCOCC3)n2)=Nc2ccccc21`, 140.3%. With `O=C1CSCN1CC(=O)N1CCCC1c1nc2ccccc2s1` (stereo not given), the “Percent Effect” value is -3.784%.

As to `CCN(CC)c1nc(C)cc(C(=O)Nc2ccc(Br)cc2)n1`, the “Percent Effect” value came to 134.8%. For `CC(C)c1csc(C(=O)N(C)c2ccc(Br)cn2)n1` the value was -10.23%; for `CN(C)CC1(O)CCCN(c2noc(-c3ccccc3)n2)CC1` (stereo not given), -6.371%; for `Cn1cnnc1C1CCCN(C(=O)c2cc(Cl)cc(Cl)c2)C1` (stereo not given), 113.5%.

(Values after ChEMBL document CHEMBL3988442, “University of Dundee, Small-Polar-MMV Screening Library” (2021).)
